Assay outcomes as filed in PubChem BioAssay.
Shiga inhibitor: A qHTS for Small Molecule Inhibitors of Shiga Toxin. Vero cells, Shiga toxin protein synthesis inhibition reporter. inhibition, % at 38.7 µM. 290,000 compounds, 9.2% hits; in the data active = inhibition mostly above about 28%, no sharp cut-off; inactive = mostly below about 43%; also: 0% is about no effect
Pf growth 96h: Primary qHTS for delayed death inhibitors of the malarial parasite plastid, 96 hour incubation; P. falciparum luciferase reporter growth, 96 h; Potency, µM (highest dose often 28.7 µM), without a hit: at the top dose activity change, negative = inhibition, most hits filed as inhibitors; 320,000 compounds, 6.9% hits; AID 504834, 2011; also: potency is read from the fitted curve at half-maximal effect; % is scaled to controls: 0 for no effect and ±100 for the full control effect
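Readout is luminescence from an integrated firefly luciferase in P. falciparum. Red cells, 2% hematocrit and 0.05% parasitemia final, were cultured with compound through two parasite generations (96 hours) at 37 C, 5% CO2.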
HCMV inh: qHTS Assay for inhibitors of the human cytomegalovirus (HCMV). HFF cells, HCMV-luciferase reporter, 72 h; hits give low values. activity change, negative = inhibition, % at 57.5 µM. AID 1259415, 2018. 410,000 compounds, 4.5% hits; in the data active = activity change below about -60%; inconclusive = no clear call, values can overlap the other calls; inactive = above about -39%; also: % is scaled to controls: 0 for no effect and ±100 for the full control effect
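Cell-based, HFFs, 1000 cells/well, 16 h 37C; cpds in DMSO + HCMV-luc, MOI 1 PFU/cell; 72 h 37C; OneGlo luminescence after 5 min RT; norm. to buffer vs Salinomycin 10uM.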
CHX counter: Cycloheximide Counterscreen for Small Molecule Inhibitors of Shiga Toxin; cell reporter, cycloheximide protein synthesis inhibition counterscreen; max response, %; 300,000 compounds, 12% hits; in the data active = max response mostly above about 13%, no sharp cut-off; inactive = mostly below about 14%; also: read at 38.3 µM for the half of the compounds with a filed dose; 0% is about no effect
Pf growth 48h: Primary qHTS for delayed death inhibitors of the malarial parasite plastid, 48 hour incubation. P. falciparum luciferase growth in erythrocytes, 48 h. Potency, µM (series often up to 28.7 µM), for inactives: top-dose activity change, negative = inhibition, most hits filed as inhibitors. 310,000 compounds, 5.9% hits; also: potency is read from the fitted curve at half-maximal effect; % is scaled to controls: 0 for no effect and ±100 for the full control effect
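Compounds are pin-transferred into medium, infected erythrocytes (2% hematocrit, 0.1% parasitemia final) are added, and plates sit one parasite generation at 37 C in 5% CO2. Detection reagent is then added and luminescence measured.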
* = called active by the depositor; ? = inconclusive; / = no result given; [ ] = remark or other dose. Sampled rows, rich in hits. Any-hit rate of the full collection: about 20%. Unless noted, calls follow the shape of the dose curve; as a rule, active = well fitted inhibition curve with a large enough effect; inconclusive = small, poorly fitted or top-dose-only effect, or another doubt; inactive = no such curve, though single readings can be large or run the other way.

SMILES	Shiga inhibitor	Pf growth 96h	HCMV inh	CHX counter	Pf growth 48h
COc1ccccc1NS(=O)(=O)c1cc(NC(=O)c2cccc(S(=O)(=O)N(C)C)c2)ccc1N1CCOCC1	/	1.47µM*	-21.4	/	2.33µM*
CC1Cc2cc(S(=O)(=O)CCC(=O)N3CCN(c4ccccc4)CC3)ccc2N1C(=O)C1CC1 (centres undefined)	0.9	9.28µM*	-36.0	7.2	-12.0%
Cc1ccc(CNC(=O)C2CCCN(S(=O)(=O)c3cccc4nonc34)C2)cc1 (centres undefined)	-11.4	?	14.1	-1.7	1.4%
CCc1ccc(-c2csc(NC(=O)C3=COCCO3)n2)cc1	/	305.8%	-4.6	/	223.2%
Cc1ccc(NC(=O)/C=C/c2ccco2)cc1F	/	/	0.3	/	/
CC(=O)Nc1scc(-c2ccccc2)[n+]1-c1ccc(C)cc1	-4.8	49.9%	34.6	8.5	5.6%
Cc1ccc(-c2cc(-c3ccc(C)cc3)[n+](-c3ccccc3)c(-c3ccc(C)cc3)c2)cc1	/	0.294µM*	/	/	0.294µM*
O=[N+]([O-])c1ccccc1OCCCN1CCc2ccccc2C1	26.8	-99.7%	110.7	9.9*	-7.9%
COc1ccc(NC(=O)CCc2nc3cccnc3n2Cc2cccs2)c(OC)c1	/	/	-26.9	/	/
CNC(=S)N/N=C/c1cn(Cc2c(F)cccc2Cl)c2ccccc12	16.2	?	55.8	-2.8	?
Cc1cc(NC(=O)CSc2nc(-c3ccccc3C)nc3c2c(=O)n(C)c(=O)n3C)no1	/	/	-5.4	/	/
C/C(=N\NC(=O)c1cc(C)nc2ccccc12)c1cccs1	-3.7	?	-38.6	-1.2	-16.2%
O=C(c1n[nH]c2ccccc12)N1CCN(S(=O)(=O)c2ccc3ccccc3c2)CC1	-5.7	149.8%	12.7	3.8	?
CC(=O)Nc1ccc2c(c1)ncn2-c1ccc(C)cc1	98.6*	2.3%	29.9	42.1*	?
Cc1cccc(C)c1OCC(=O)NNC(=S)NC(=O)C1CC1	18.9	10.4µM*	-39.1	-0.8	?
Cc1ccc(/C=C/c2nnc(-c3cccs3)o2)cc1	47.6*	220.0%	15.8	46.5*	73.7%
Cc1cc(C)n(-c2ccc(NC(=O)C3CCCCN3C(=O)c3ccoc3)cc2)n1 (centres undefined)	-1.9	9.28µM*	/	11.7	-5.0%
CC(=O)NC(Cc1ccccc1C)C(=O)NC1CCN(c2nnnn2-c2ccccc2)CC1 (centres undefined)	1.6	?	-27.4	7.4	?
CN1CCN(S(=O)(=O)c2ccc(NC(=O)c3cccs3)cc2)CC1	34.4	21.0%	2.7	0.9	-25.9%
CC(C)Cc1nc(SCC(=O)NCC2CCCO2)c2c(=O)n(C)c(=O)n(C)c2n1 (centres undefined)	-3.7	19.6%	-77.7*	-2.1	1.2%
Cc1n[nH]c(=S)n1-c1ccc(Cl)cc1	19.3	5.86µM*	0.8	-2.5	9.8%
Cc1ccc(N(Cc2cc3cc(C)ccc3[nH]c2=O)C(=O)c2cccs2)cc1	9.8	-25.0%	-30.5	2.0	58.9%
CCN1CCN(C(=O)CN2C(=O)COc3ccc(S(=O)(=O)N4CCOCC4)cc32)CC1	-2.5	4.8%	-15.6	-4.0	-7.5%
CCc1cc(C(=O)NNC(=O)CCN2CCN(c3ccccc3)CC2)sc1C	-10.7	28.7%	-21.1	-0.8	5.1%
CC(=O)c1c(C)[nH]c(C(=O)Nc2nc(-c3ccccc3)c(C)s2)c1C	15.1	-5.3%	4.8	22.9*	16.1%
SMILES	Shiga inhibitor	Pf growth 96h	HCMV inh	CHX counter	Pf growth 48h
O=C(O)COc1ccc(/C=C2/SC(=S)N(Cc3ccccc3)C2=O)cc1	-7.5	4.0%	-9.5	1.4	0.0%
O=C(CC(O)(c1ccccc1)C(F)(F)C(F)F)c1cccs1 (centres undefined)	8.3	-27.4%	-26.9	17.4	-5.7%
Cc1ccccc1NC(=O)COc1ccc(Br)cc1CNCCCO	8.9	1.85µM*	-25.2	7.0	?
CCN1C(=O)[C@H]2[C@@H](c3ccc(-c4ccccc4)cc3)N[C@@](C)(C(=O)OC)[C@H]2C1=O	/	?	12.8	/	9.28µM*
O=C(Nc1cccc(Cl)c1)C1CCN(c2nc3ccccc3nc2C(F)(F)F)CC1	/	/	-11.4	/	/
O=C(N/C=C/c1ccccc1)c1ccccc1	/	-10.0%	65.3	/	?
O=C(c1ccccc1)C(CCC(CN1CCOCC1)C(=O)c1ccccc1)CN1CCOCC1 (centres undefined)	-29.2	?	-105.4*	-6.8	-20.9%
Cc1ccc(C(=O)O/N=C/c2ccc(N(C)C)cc2)cc1	-0.8	7.6%	?	-2.8	119.2%
O=S(=O)(N/N=C/c1ccc2c(c1)OCCO2)c1ccccc1	60.4	44.9%	-1.9	20.5*	0.0%
Fc1ccc(-c2nc3ccc(Br)cn3c2Cc2cccc(Cl)c2)cc1	/	/	-7.0	/	/
CC(C)CNC(=O)C1(C)CCCN1C(=O)c1ccc2ccccc2n1 (centres undefined)	/	/	31.8	/	/
c1cnc(OCCN2CC2)cn1	/	/	-20.9	/	/
CCOCN(C(=O)Cn1c(CO)nc2ccccc21)c1c(C)cccc1CC	-16.2	10.4µM*	20.6	-6.6	0.0%
O=C(C1COc2cc(S(=O)(=O)Nc3ccc(Cl)cc3)ccc2O1)N1CCCC1 (centres undefined)	/	/	-18.5	/	/
CCOc1ccc(C2(C)CC(=O)N(C)C2=O)cc1 (centres undefined)	-16.6	-15.6%	9.8	1.1	-7.5%
Cc1ccc(C)c(NC(=O)CCC(=O)NNC(=S)Nc2ccccc2)c1	-2.5	-16.0%[5.75 µM]	?	-9.8	-16.4%[5.75 µM]
COc1ccc2cc(CCC(C)=O)ccc2c1	92.1*	95.2%[12.8 µM]	102.4	56.2*	55.2%[12.8 µM]
O=C(c1ccccc1F)N1CCN(C(=O)C(c2ccccc2)c2ccccc2)CC1	-3.8	0.294µM*	8.1	-4.8	-17.0%
CCC(C)NC(=O)c1ccc(C(=O)c2ccccc2)cc1 (centres undefined)	70.6*	-16.4%	-21.8	40.3*	24.8%
CC1=NNC(=O)C1CCC(=O)N/N=C\c1ccccc1[N+](=O)[O-] (centres undefined)	8.6	15.0%	-25.2	9.5	?
Cc1nn(C)c(Cl)c1NC(=O)OCc1ccc(Cl)cc1Cl	-19.3	27.9%	-95.6*	0.2	8.1%
COc1cc(Nc2nc(SCC(=O)c3ccc(Br)cc3)nc3ccccc23)cc(OC)c1	/	/	-62.3*	/	/
CC(c1ccccc1)[n+]1ccccc1 (centres undefined)	/	11.7µM*	1.5	/	9.28µM*
C=CCn1c(C)cc(C(=O)COc2ccc(C)nc2[N+](=O)[O-])c1C	98.0*	12.0%	-92.1*	74.7*	38.4%
CCCCC(CC)COC(=O)/C=C/c1ccc(OC)cc1 (centres undefined)	/	2.5%	-17.5	/	5.1%
CC(=O)Nc1c(C)nn(-c2ccccc2)c1N1CCC(C(=O)Nc2ccc(F)cc2Cl)CC1	/	/	33.4	/	/
CCOC(=O)c1c(NC(=O)c2ccc(S(=O)(=O)N3CCOCC3)cc2)sc2c1CCN(C)C2	-11.7	?	-2.7	-5.9	11.7µM*
